FLuc modulator: counter-screen for miR-21 project: firefly luciferase inhibitors or activators | P08659 | purified FLuc, Km substrates, luminescence inhibition | Potency, µM (highest dose often 57.5 µM), for inactives: at the top dose activity change, negative = inhibition, most hits filed as inhibitors | hit rate 6.9% among 360,000;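 also: plate controls were vehicle for no effect and reference inhibitor for full effect; nearly all actives have a fitted effect of over 55% in size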
Target sequence (P08659 whole entry, looked up): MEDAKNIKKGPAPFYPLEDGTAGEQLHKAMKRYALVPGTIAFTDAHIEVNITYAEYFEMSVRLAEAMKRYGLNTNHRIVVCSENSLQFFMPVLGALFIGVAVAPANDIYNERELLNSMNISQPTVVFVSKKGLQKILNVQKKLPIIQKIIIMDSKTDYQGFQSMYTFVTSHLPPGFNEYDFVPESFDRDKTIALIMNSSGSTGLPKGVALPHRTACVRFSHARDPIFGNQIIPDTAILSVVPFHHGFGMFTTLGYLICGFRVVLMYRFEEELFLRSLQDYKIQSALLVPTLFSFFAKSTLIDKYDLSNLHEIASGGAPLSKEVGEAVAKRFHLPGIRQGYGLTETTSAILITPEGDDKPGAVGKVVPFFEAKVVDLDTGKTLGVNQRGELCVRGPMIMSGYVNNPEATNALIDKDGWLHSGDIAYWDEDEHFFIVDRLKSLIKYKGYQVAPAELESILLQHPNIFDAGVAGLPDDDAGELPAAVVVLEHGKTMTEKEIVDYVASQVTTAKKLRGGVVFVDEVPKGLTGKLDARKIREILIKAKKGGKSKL
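Purified P. pyralis luciferase (10nM final) with 10uM D-luciferin and 10uM ATP (Km levels) in 50mM Tris acetate pH 7.5, 10mM Mg acetate, 0.01% Tween-20, 0.05% BSA; qHTS 6-point titration, ~60 µM downward; luminescence read.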
NPC1 promoter act: NPC1 promoter activation. hit rate 2.4% among 320,000. Huh7 NPC1 promoter luciferase reporter, 24 h. Potency, µM (highest dose often 9.22 µM), inactives show at the highest dose activation, hits mostly activators. AID 485313; also: % of control where 0% means no effect; nearly all actives have a fitted effect of over 60% in size
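Readout is luciferase luminescence, reflecting NPC1 promoter activation in stably transfected Huh7 cells after 24 h compound exposure at 37 °C in reduced-serum medium with 10% FBS.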
ELG1 genotoxic: inducers of genotoxicity in HEK293T ELG1-luciferase cells; HEK293T ELG1-luciferase reporter, luminescence, 16 h; Potency, µM (highest dose often 46 µM), inactives show at the highest dose activity change, positive = activation, hits mostly activators; hit rate 1.3% among 330,000; also: % of control where 0% means no effect; nearly all actives have a fitted effect of over 60% in size
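Genotoxic stress is detected as increased luminescence from luciferase-tagged ELG1 in HEK293T cells, measured with ONE-Glo after a 16 hr treatment at 37 °C.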
Rab9 prom act: activators of Rab9 promoter; hit rate 2.8% among 320,000; AID 485297; Huh7 Rab9 promoter-luciferase reporter, luminescence, 24 h; Potency, µM (doses to about 9.22 µM), for inactives: at the highest dose activation, negative = inhibition, hits mostly activators; also: % of control where 0% means no effect; nearly all actives have a fitted effect of over 60% in size
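Luciferase signal after 10 min detection reagent at ambient indicates Rab9 promoter upregulation; stably transfected Huh7 cells were treated 24 h with compound in DMSO at 37 °C, 5% CO2.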
ELG1 DNA repair: blocks ELG1-dependent DNA repair in HEK293T cells; HEK293T ELG1-luciferase reporter, luminescence, 16 h; DNA damage induced by 5-fluorouridine; Potency, µM (highest dose often 46.1 µM), for the others: at the top dose activity change, negative = inhibition, hits mostly inhibitors; hit rate 2.3% among 330,000; AID 504467; also: % is scaled to controls: 0 for no effect and ±100 for the full control effect; nearly all actives have a fitted effect of over 55% in size
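Reporter activity after DNA damage by 5-fluorouridine is monitored. Compound-treated cells incubate 16 hr at 37 °C, then ONE-Glo is added for 30 min before luminescence reading.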
SMN2 splice enh: enhancers of SMN2 splice variant expression; hit rate 2.8% among 210,000; HEK293 SMN2-luciferase splicing reporter, luminescence, 30-36 h; Potency, µM (top dose mostly 46.1 µM), without a hit: top-dose activity change, positive = activation, usual class: activators; also: % of control where 0% means no effect; nearly all actives have a fitted effect of over 55% in size
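qHTS luciferase splicing reporter: luminescence rises when SMN2 exon 7 is included in transfected HEK293 cells. Compound exposure lasted 30-36 h at 37C, with 4.5 mM final sodium butyrate as control, followed by a ONE-Glo read.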
* marks the source's active call; other numbers are inactive results; ? = inconclusive; · = no result given; [ ] = remark or other dose. In the library only some 9.2% were active in any assay of this set; here they are far more common. Calls follow the shape of the dose curve; as a rule, active = well fitted curve in the direction sought with a large enough effect; inconclusive = small, poorly fitted or top-dose-only effect, or another doubt; inactive = no such curve, though single readings can be large; an effect the other way counts as inactive or inconclusive. Potency is read from the fitted curve at half-maximal effect.

SMILES	FLuc modulator	NPC1 promoter act	ELG1 genotoxic	Rab9 prom act	ELG1 DNA repair	SMN2 splice enh
COc1ccc2c(c1)sc1nc(-c3ccccc3)cn12	0.034µM*	-14%	?	?	?	0.4µM*
CCCn1c(SCC(=O)N2CCc3ccccc32)nnc1-c1ccco1	-2%	-16%	-5%	2%	-9%	-1%
CCOc1ccccc1CNC(=O)C1CCN(C(=O)c2sccc2-n2cccc2)CC1	0%	1%	-5%	1%	13µM*	-6%
COc1cc(C)cc2oc(=O)c(CC(=O)N3CCN(C(=O)C4COc5ccccc5O4)CC3)c(C)c12 (configuration not stated)	-1%	-3%	-12%	0%	?	·
Cc1cc(Cl)c(S(=O)(=O)N2CCN(c3ccc(F)cc3)CC2)cc1OCC(=O)NC1CCCCC1	5%	-29%	-17%	-23%	8.2µM*	-78%
COc1ccc(CCNC(=O)c2cc(Nc3cc(C)cc(C)c3)nc3ccccc23)cc1OC	6µM*	·	·	·	·	1%
C[C@H](CO)N1C[C@H](C)[C@@H](CN(C)S(=O)(=O)c2ccc(F)cc2)Oc2ccc(NC(=O)C3CC3)cc2C1=O	·	·	-5%	·	?	·
CCCCN(CC)CCCNC(=O)C1CCN(c2nc3ccc(CC)cc3s2)CC1	19µM*	·	·	·	·	-52%
S=c1[nH]c2cc3ccccc3cc2[nH]1	4.8µM*	14%	?	3%	?	·
CCOc1cc(/C=N/NC(N)=O)cc(Br)c1OCc1ccccc1	0%	-5%	0%	-1%	3%	-5%
Cc1c(NC(=O)COC(=O)c2cc(-c3ccc(-c4ccccc4)cc3)nc3ccccc23)c(=O)n(-c2ccccc2)n1C	0.85µM*	0.63µM*	?	2.5µM*	?	0.63µM*
CCN1CCc2nc3sc(C(=O)c4ccc(F)cc4)c(N)c3cc2C1	-2%	·	·	·	·	·
CN1CCN(c2ccnc(-c3cccc(NS(C)(=O)=O)c3)n2)CC1	·	·	·	·	·	-3%
CCOC(=O)c1sc(NC(C)=O)nc1C	2%	0%	3%	-9%	1%	9%
N#C/C(=C/c1ccc(OCc2ccccc2)cc1)C(=O)NC1CCCCC1	3%	25%	8%	22%	32%	?
CCN(CC)S(=O)(=O)c1ccc(NC(=O)CNC2CCCCC2)cc1	0%	-2%	-10%	-1%	11%	·
CC1CC(C)CN(CC(=O)Nc2ccc3c(c2)OCCO3)C1 (configuration not stated)	15µM*	?	?	?	?	-32%
COCCn1c(C)cc(C(=O)COC(=O)c2cccc(O)c2)c1C	0.11µM*	?	?	?	?	·
O=C(NCCCN1CCN(c2ccccc2F)CC1)c1ccc2nc(N3CCCCC3)sc2c1	?	·	·	·	·	5.6µM*
COc1cccc(Oc2ccc(C(F)(F)F)cc2NC(=O)CN2C(=O)NC3(CCCC3)C2=O)c1	·	·	7%	·	0%	·
[O-]/[N+](=C\c1ccccc1)c1ccc(Br)cc1	?	2%	?	-1%	?	·
CCOC(=O)c1cc(C(=O)Nc2ccccc2F)nn1C	8.5µM*	2.2µM*	4.5µM*	2µM*	?	13µM*
CCCCOc1ccc(C(=O)N/C(=C\c2ccc(Br)cc2)C(=O)NC2CCCCC2)cc1	-4%	·	·	·	·	4%
O=C(NCCO)c1nc2ccccc2s1	?	3%	9%	1%	?	0%
COc1cccc(NC(=O)Cc2ccccc2)c1	-19%	11%	12%	2%	?	-18%
SMILES	FLuc modulator	NPC1 promoter act	ELG1 genotoxic	Rab9 prom act	ELG1 DNA repair	SMN2 splice enh
COc1ccc(C(=O)Nc2nc3ccccc3s2)cc1OC	-3%	1%	2%	-2%	?	·
O=[N+]([O-])c1nn(-c2ccccc2)[n+]([O-])c1N1CCN(c2ccccc2F)CC1	-13%	-1%	-11%	0%	-11%	-21%
Cc1cc(C)n2nc(-c3ccc(F)cc3)nc2n1	17µM*	4µM*	?	?	?	?
CCOC(=O)c1cnc2c(C(=O)OCC)cnn2c1N	?	?	9%	4µM*	?	·
COc1ccc2c(c1)CCc1c(C(=O)Nc3c(C)nn(Cc4c(Cl)cccc4Cl)c3C)noc1-2	-7%	·	·	·	·	-1%
Cc1nn(-c2nc3ccccc3s2)c(N)c1Sc1ccc(F)cc1	?	3.2µM*	?	1.1µM*	?	1%
COc1ccc(C2=C(C)C(=O)N(Cc3ccc(C(=O)Nc4cc(C)ccc4C)cc3)S2(=O)=O)cc1	0%	·	·	·	·	·
COc1cccc(/C(C)=N/N=C(\C)c2cccc(OC)c2)c1	6.7µM*	?	?	3.2µM*	?	·
O=C(Cc1ccccc1)Nc1ccc(CN2CCOCC2)cc1	?	?	12µM*	?	?	22µM*
C/C(=N/OC(=O)C1CC1c1ccccc1)c1ccccc1 (configuration not stated)	19µM*	-1%	?	0%	-2%	-35%
Brc1c(CSc2nc3ccccc3s2)nc2ncccn12	12µM*	3.2µM*	?	3.2µM*	?	7.1µM*
CCc1ccc(NC(=O)C(C)OC(=O)C2CCN(c3ccc(C(F)(F)F)cn3)CC2)cc1 (configuration not stated)	-1%	1%	-1%	1%	2%	·
Cc1ccccc1OCC(=O)N/N=C/c1cccc2cccnc12	-15%	-3%	2%	3%	-24%	·
Cc1ccc(-n2ncc3c(NNC(=O)c4cccs4)ncnc32)cc1	?	0%	-9%	-6%	7%	7%
CN(C)c1ccc(N=Nc2ccccc2C(=O)OCC(=O)N2CCCCCC2)cc1	?	18%	1%	22%	?	25µM*
O=C(Nc1ccc2c(c1)OCO2)c1ccncc1	-19%	14%	9%	23%	?	2%

Compound activity: PubChem BioAssay, National Center for Advancing Translational Sciences (NCATS)
